TDP1 cell noCPT = qHTS for Inhibitors of human tyrosyl-DNA phosphodiesterase 1 (TDP1): qHTS in cells in absence of CPT; Potency, µM (titrated, usually from 46.2 µM), usual class: inhibitors; AID 686978, 2013; hit rate 15% among 420,000; DT40 Tdp1-/- hTDP1 cells, no CPT, ATP luminescence, 48 h; note: nearly all actives have a fitted effect of over 55% in size
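DT40 Tdp1-/-;hTDP1 cells, no CPT (DMSO vehicle only), 400 cells/well; compounds pin-transferred; ≥48 hr, 37 °C; CellTiter-Glo 30 min RT dark, luminescence read.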
SW480 rerep = A quantitative high throughput screen for small molecules that induce DNA re-replication in SW480 colon adenocarcinoma cells | SW480 DNA re-replication, Hoechst DNA content imaging, 48 h | Potency, µM (top dose mostly 46.1 µM), hits mostly activators | hit rate 1.8% among 340,000 | AID 624297, 2012; note: nearly all actives have a fitted effect of over 55% in size
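Treated cells incubate 48 hr (37 C, 5% CO2), are stained 40 min with Hoechst, and nuclear fluorescence is enumerated; a rise in nuclei with high DNA signal marks re-replication.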
BCR signal inh = qHTS Assay to Find Inhibitors of Chronic Active B-Cell Receptor Signaling. ABC-DLBCL IkBa-CBG/CBR reporter, luminescence ratio, 4 h. hit rate 0.05% among 340,000. Potency, µM (doses to about 46.1 µM), usual class: inhibitors; active = well fitted inhibition curve with a large enough effect in the signal ratio, with a control signal flat, not every such curve was filed as active; inconclusive = small, poorly fitted or top-dose-only effect, or effect the other way, or a change in a side signal; the % refers to the signal ratio
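Doxycycline induced both beetle luciferases in TMD8 lymphoma cells; IKK-driven degradation limits the IkappaBalpha-fused green signal, while red luminescence normalises for cell number and nonspecific effects. Compounds tested up to 46 uM, 4 hrs.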
TDP1 cell CPT = qHTS for Inhibitors of human tyrosyl-DNA phosphodiesterase 1 (TDP1): qHTS in cells in presence of CPT. chicken DT40 Tdp1-/-;hTDP1 cells + 20 nM CPT, ATP luminescence, 48 h. hit rate 12% among 420,000. Potency, µM (series often up to 46.2 µM), most hits filed as inhibitors. AID 686979, 2013; note: nearly all actives have a fitted effect of over 55% in size
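Cell growth measured by CellTiter-Glo luminescence after a minimum 48 h, 37 C compound exposure with 20 nM CPT in Tdp1-knockout DT40 cells stably expressing hTDP1, seeded 400/well; qHTS titration format.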
IL1B secr inh = qHTS for Inhibitors of Inflammasome Signaling: IL-1-beta AlphaLISA Primary Screen; AID 743279, 2014; activity change, % at 57.5 µM; hit rate 4.7% among 360,000; THP-1 LPS/ATP IL-1B secretion, AlphaLISA, 16 h; hits give low values; in the data active = activity change below about -50%; inconclusive = mostly about -30% to -49%
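Secreted IL-1B measured by AlphaLISA bead assay after 16 h compound exposure of THP-1 cells; compounds (final up to 57.5 uM) added 1 h before LPS (250 ng/mL) and ATP (1.25 mM) stimulation; lower signal means less secretion.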
MCF10A rerep = A quantitative high throughput screen for small molecules that induce DNA re-replication in MCF 10a normal breast cells; Potency, µM (top dose mostly 46.1 µM), usual class: activators; hit rate 2.9% among 350,000; MCF 10A DNA re-replication, Hoechst nuclear intensity, 48 h; note: nearly all actives have a fitted effect of over 50% in size
Numbers stand for hits; . = inactive; ? = inconclusive; / = no result given; ! = a repeat was not active. Compounds with a hit are over-represented: about 19% of the library has one in this group of screens. Unless noted, calls come from the whole dose curve; as a rule, active = well fitted curve in the direction sought with a large enough effect; inconclusive = small, poorly fitted or top-dose-only effect, or another doubt; inactive = no such curve, though single readings can be large; an effect the other way counts as inactive or inconclusive.

SMILES	TDP1 cell noCPT	SW480 rerep	BCR signal inh	TDP1 cell CPT	IL1B secr inh	MCF10A rerep
COc1ccccc1-c1cc(NC=O)c2ncc(-c3cccc(C(C)=O)c3)n2c1	7.3µM	/	/	6.5µM	.	/
CC(=O)Oc1ccccc1N(C(C)=O)S(=O)(=O)c1ccc2ccccc2c1	.	.	?	.	.	.
O=C(O)c1ccc(-c2cccc(Cl)c2)o1	.	.	/	.	.	.
O=c1c(-c2cccs2)nc2cnc(N3CCOCC3)nc2n1-c1ccccc1	.	/	/	.	/	/
O=C(OC[C@@H](O)CO)c1ccccc1Nc1ccnc2cc(Cl)ccc12	/	.	/	/	/	.
O=C(CSc1nc2ccccc2o1)N/N=C/c1ccccc1	.	.	.	.	.	.
O=C(COC(=O)Cc1n[nH]c(=O)c2ccccc12)Nc1c(Br)cc([N+](=O)[O-])cc1Br	.	.	/	.	.	.
Cc1cc(OCC(=O)N(C)Cc2ccccc2)ccc1Br	23µM	.	.	?	.	.
Cc1ccn2c(NCc3ccccc3)c(-c3cccs3)nc2c1	23µM	.	.	16µM	.	?
O=C(Cc1ccccc1)NCC(=O)Nc1cccc(Cl)c1	.	.	.	.	.	.
CSc1ccc(S(=O)(=O)N2CCC(C(=O)NC3CC3)CC2)cc1	.	.	.	.	.	.
NC1=NC[C@H](c2ccccc2)N1CC1CCCCC1	16.4µM	.	/	13µM	-53.7	.
COC(=O)c1oc2ccccc2c1NC(=O)c1ccccc1O	?	10µM	?	.	.	.
COc1ccc([N+](=O)[O-])cc1NC(=O)C(C)OC(=O)CSC(C)C(=O)Nc1cc(C)on1 (configuration not stated)	.	.	.	.	.	?
O=C(O)CCc1ccc(-c2ccccc2)n1NC(=O)c1cccs1	.	23µM	.	.	.	.
CC(=O)Nc1ccc(C2Nc3c(C)cc(C)cc3-c3cc(C)nn32)cc1 (configuration not stated)	?	/	/	18µM	/	/
Cc1ccc(C)c2sc(N3CCN(C(=O)c4ccco4)CC3)nc12	18µM	/	.	?	/	/
C=CCN(C(=O)CCC(=O)Nc1cc(C)on1)C(C(=O)NC(C)(C)C)c1ccc(OC)cc1 (configuration not stated)	.	?	.	.	.	.
COc1cc(OC)c2nc(-c3cc4c(c(OC)c3)OCCN(C(=O)CC3NC(=O)c5ccccc53)C4)cc(C)c2c1 (configuration not stated)	23.1µM	/	/	?	/	/
CCC[C@H]1CN(c2ccc(Br)cc2)C(=O)[C@@H]1CC(=O)Nc1ccc(OC)cc1	16µM	/	/	?	?	/
O=C(CN1CCN(c2ccc(O)cc2)CC1)Nc1ccccc1C(=O)NCCc1ccccc1	25.9µM	.	.	?	.	.
COc1cc(C(=O)NC2CC2)cc(OC)c1OC	.	/	/	.	.	/
Cc1ccccc1CN1CCN(C(=O)CC(C)C)CC1	.	.	.	.	.	.
C[C@@H]1CN([C@H](C)CO)C(=O)CCCn2nncc2CO[C@H]1CN(C)Cc1cccc2c1OCCCO2	.	/	/	.	.	/
Cc1cc2c(cc(C(=O)OCC(=O)NCc3cccs3)n2C(C)C)o1	0.73µM	8.2µM	8.2µM	0.82µM	.	2.9µM
SMILES	TDP1 cell noCPT	SW480 rerep	BCR signal inh	TDP1 cell CPT	IL1B secr inh	MCF10A rerep
O=C(NCc1cccc2[nH]ccc12)C1CCC(=O)N(CCc2ccccc2)C1 (configuration not stated)	.	.	.	.	.	.
COc1ccc(-c2cc(C(F)(F)F)n3nc(-c4ccc(Cl)cc4)cc3n2)cc1OC	?	/	/	.	/	/
O=Nc1c(O)[nH]c2ccc(F)cc12	.	.	.	.	-88	.
COc1ccc(NC(=O)C2CCCN(S(C)(=O)=O)C2)cc1Cl (configuration not stated)	.	.	?	.	.	.
CCS(=O)(=O)N1CCC(c2nc(-c3ccc(C)cc3)no2)CC1	14.6µM	.	.	29.1µM	.	.
O=C(Cc1ccc(F)cc1)N1CCN(c2ccc([N+](=O)[O-])cc2)CC1	?	.	.	21µM	.	.
COc1ccc(Br)cc1Cn1nnc(C(=O)Nc2ccc(C)cc2C)c1N	?	/	/	.	/	/
COCCNc1cc(N2CCN(C3CCCCC3)CC2)c2noc3c2c1C(=O)c1ccccc1-3	16.4µM	/	/	18.4µM	/	/
S=C(NC1CCCC1)N1CCN(c2cccc(Cl)c2)CC1	?	.	.	?	.	.
NC(=O)c1nc(-c2ccc(F)c(F)c2)nc2c1[nH]c(=O)n2-c1cccc(Cl)c1	.	/	/	?	/	/
CCCN(CCC)C(=O)CC(c1ccccc1)C1CCOC(C)(C)C1 (configuration not stated)	23µM	.	.	?	.	.
O=C(NCCCN1CCOCC1)c1ccc(Sc2ccccc2Cl)c([N+](=O)[O-])c1	?	?	.	?	-52	?
O=C(NCC(c1ccco1)N1CCCCC1)c1ccc(OCc2ccccc2)cc1 (configuration not stated)	.	.	.	.	.	.
CNC(=O)c1ccc2nc(Cc3ccccc3)oc2c1	.	/	/	.	/	/
COc1ccc(C(=O)NC(C)c2ccncc2)cc1S(=O)(=O)N(C)Cc1ccccc1 (configuration not stated)	.	?	.	.	.	.
Cc1noc(C)c1NC(=O)Nc1ccc2c(c1)CC(=O)N([C@H](C)CO)C[C@@H](C)[C@H](CN(C)CC1CCCCC1)O2	.	.	.	.	.	.
O=C1OC(C(=O)O)Cc2ccccc21 (configuration not stated)	.	?	?	.	.	18µM
COc1cc(CNCCNC(=O)c2nonc2N)ccc1OCc1ccc(Cl)cc1	20.6µM	.	?	?	-95.3	?
Cc1ccc(S(=O)(=O)N2CCN(c3nc(C(C)C)c4c(c3C#N)CC(C)(C)OC4)CC2)cc1	15.8µM	?	?	15.8µM	.	.
O=C(Nc1cccc(Cl)c1)Nc1nccs1	16.4µM	.	.	?	.	.
